The full ranking holds about 110,000 compounds; the median of “z-score” is about -0.1, and the highest 2% start at about 2. This is one part of a sample in which the highest values are shown more often than they occur. Activity calls are given as the source filed them.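 How the source made its calls: active means z-score in the third read window above 3 or below -3; inactive means the rest.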

The values below come from PubChem BioAssay AID488969 (Vanderbilt High Throughput Screening Facility, 2010).

The target of the assay is Metabotropic glutamate receptor 8 (Rattus norvegicus) (UniProt P70579). The experiment in a line: rat mGluR8 modulators via GIRK flux, primary screen, cell-based, thallium flux, HTS (AID 488969). As to conditions: HEK293 rat mGluR8, GIRK (G protein-gated inwardly rectifying potassium channel) thallium flux, FluoZin2; at 10 µM; stronger effect = higher value; submaximal glutamate (EC20) added with thallium.
Metabotropic glutamate receptor 8 (Rattus norvegicus), sequence (P70579 whole entry, looked up): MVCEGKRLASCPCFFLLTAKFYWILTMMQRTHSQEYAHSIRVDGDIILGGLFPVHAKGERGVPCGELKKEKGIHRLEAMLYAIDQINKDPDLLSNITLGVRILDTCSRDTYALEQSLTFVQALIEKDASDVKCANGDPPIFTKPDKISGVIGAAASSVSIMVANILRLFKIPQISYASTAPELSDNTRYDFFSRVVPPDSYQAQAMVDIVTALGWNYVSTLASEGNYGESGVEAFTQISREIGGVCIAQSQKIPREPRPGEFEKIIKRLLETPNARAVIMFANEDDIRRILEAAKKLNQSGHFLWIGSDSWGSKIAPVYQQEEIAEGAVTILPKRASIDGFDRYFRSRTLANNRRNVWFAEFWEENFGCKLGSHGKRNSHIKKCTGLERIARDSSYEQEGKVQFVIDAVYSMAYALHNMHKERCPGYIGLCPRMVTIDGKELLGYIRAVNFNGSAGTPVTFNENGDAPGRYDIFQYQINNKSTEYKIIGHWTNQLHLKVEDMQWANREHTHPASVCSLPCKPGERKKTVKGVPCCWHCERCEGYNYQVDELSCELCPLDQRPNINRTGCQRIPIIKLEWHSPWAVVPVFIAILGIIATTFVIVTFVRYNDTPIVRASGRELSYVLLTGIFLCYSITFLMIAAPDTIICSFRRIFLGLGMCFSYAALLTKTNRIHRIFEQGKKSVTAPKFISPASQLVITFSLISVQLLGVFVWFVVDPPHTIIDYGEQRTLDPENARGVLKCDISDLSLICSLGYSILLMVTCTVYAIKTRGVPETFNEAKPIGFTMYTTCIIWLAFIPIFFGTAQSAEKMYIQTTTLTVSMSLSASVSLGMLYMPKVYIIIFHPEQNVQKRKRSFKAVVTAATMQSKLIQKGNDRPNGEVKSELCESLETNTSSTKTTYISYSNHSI
Take `CCNCCNC(=O)c1c(O)c2ccccc2n(CC)c1=O`: the z-score was -0.289.

`Cc1ccc(NC(=O)COC(=O)c2ccccc2Nc2ccccc2)cc1`: the z-score amounted to -0.179.

`CCn1c(=S)[nH]c2ccccc21` came in with a z-score of 0.63.

With `CCC(C)NC(=O)CCc1c(C)nc2nc(-c3cc(OC)cc(OC)c3)nn2c1C` (stereo unspecified), the z-score was -0.148.

As for `CSc1nc2ccccc2cc1/C=C(\C#N)c1ccccc1`, the z-score is 0.0152.

`Fc1ccc(NC(=S)N2CCCCC2)cc1` registered a z-score of 0.208.

For `COCCCNCCCCOc1ccccc1-c1ccccc1`, the z-score is 0.319.

With `CCCn1nnc(NC(=O)c2ccc(F)cc2)n1`, the z-score was -0.08.

On to `O=C(COC(=O)[C@H](Cc1c[nH]c2ccccc12)NC(=O)c1ccc(Cl)cc1)Nc1ccc2c(c1)OCO2`, for which the z-score is 0.558.

In the case of `O=C(NCCc1ccc(Cl)cc1)Nc1cccc(Cl)c1`, the z-score was 0.529.

`O=C(CSc1nc2ccccc2[nH]1)N/N=C/C=C/c1ccccc1[N+](=O)[O-]`: the z-score came out at -0.487.

Consider `Cc1cccc(NC(=S)NC(=O)c2ccco2)n1`, for which the z-score is 3.93 (active).

Turning to `CCC1(C)Cc2c(sc3c2c(=O)n(C)c2nnc(SCc4ccccc4)n32)CO1` (stereo unspecified), the z-score was -0.196.

For the molecule `CCN(CC)C(=O)Cn1nc(C)c2ccccc2c1=O`, the z-score was -0.346.

`CCCC(=O)N=C1SC2CS(=O)(=O)CC2N1c1ccc(-c2nc3ccc(C)cc3s2)cc1` (stereo unspecified) displayed a z-score of -0.238.

Molecule `c1ccc(COc2ccc(OCCCNC3CCCC3)cc2)cc1` displayed a z-score of 2.46.

`COc1ccc(-n2c(SCC(=O)Nc3ccc(C(=O)O)cc3)nnc2-c2cccs2)cc1` displayed a z-score of 0.0972.

Turning to `CCC/C(O)=C1\C(=O)CCCC1=NCCCCCC(=O)O`, the z-score is 0.156.

In the case of `CCN(CC)S(=O)(=O)c1ccc(-c2nnc(SCC(=O)Nc3ccc(OC)c(OC)c3)o2)cc1`, the z-score was 0.581.

`C=CCNC(=S)Nc1sc2c(c1C(=O)OCC)CCN(C(=O)OCC)C2`: the z-score was determined as 0.145.

`COc1ccc(S(=O)(=O)Nc2cc(Sc3ncn[nH]3)c(O)c3ccccc23)cc1`: the z-score amounted to 0.366.

As for `O=C(Nc1nnc(-c2ccco2)o1)c1ccc2ccccc2c1`, the z-score came to 2.95.

Take `Cc1cccc(NC(=O)CSc2nnc([C@@H]3CCCN3C(=O)OC(C)(C)C)o2)c1C`: the z-score is 1.54.

As for `O=C(COc1ccc(S(=O)(=O)NC2CCCCC2)cc1Cl)NCc1cccnc1`, the z-score is -0.567.

The molecule `COc1ccc(/C=N/NC(=O)C[n+]2ccccc2)c(OC)c1OC` displayed a z-score of -0.273.

On to `COc1ccccc1-n1cnnc1SCC(=O)N1CC(=O)Nc2ccccc21`, for which the z-score was -0.0356.

Regarding `CC1(C)Cc2c(sc3c2c(=N)n(Cc2ccco2)c(=O)n3Cc2ccccc2)CO1`, the z-score came to -0.918.

Consider `CN(C)CCNc1ncnc2c1cnn2-c1ccc(Cl)cc1`, for which the z-score is 3.51 (active).

The molecule `CCOc1ccc(C(=O)NC(=S)N2CCN(c3ccc(C(F)(F)F)cc3[N+](=O)[O-])CC2)cc1` displayed a z-score of 0.854.

`COC(=O)c1c(NC(=O)c2cccs2)sc2c1CCC(C)C2` (stereo unspecified) had a z-score of -0.363.

Regarding `CCOC(=O)C1C(=O)C=C(c2cccc(NS(C)(=O)=O)c2)CC1c1ccco1` (stereo unspecified), the z-score amounted to -0.737.

Molecule `Cc1cc(N2C(=O)C3C4c5ccccc5C(c5ccccc54)C3C2=O)no1` (stereo unspecified) yielded a z-score of -0.47.

As to `COCCCn1ccc(O)c(Cc2ccc(F)cc2)c1=O`, the z-score is -0.0433.

Molecule `Cc1sc(NC(=O)c2ccc(Br)s2)c(C(N)=O)c1C` registered a z-score of 0.0217.

Molecule `Cc1nc2ccccc2cc1C(=O)N/N=C/c1cccs1` displayed a z-score of -0.0999.

In turn, `O=C1c2ccccc2NC(c2ccco2)N1O` (stereo unspecified) yielded a z-score of -0.422.

For `CCN(CC)S(=O)(=O)c1ccc(C(=O)OCCNC(=O)c2cccnc2)cc1`, the z-score is -0.485.

Turning to `Fc1cccc2sc(Nc3nc4cc5c(cc4s3)OCO5)nc12`, the z-score is 5.54 (active).

The molecule `Cc1ccc(-n2c([C@@H]3C[C@H]3c3ccccc3)n[nH]c2=S)cc1` came in with a z-score of 0.209.

Take `CCCOc1cccc(-c2cc(-c3n[nH]c(=S)n3CC)c3ccccc3n2)c1`: the z-score is 4.22 (active).

On to `CC(C)(C)CC(C)(C)NC1=CC(=O)OC12CCCCC2`, for which the z-score is -0.189.

In the case of `O=C(NC(Nc1nc2ccc([N+](=O)[O-])cc2s1)(C(F)(F)F)C(F)(F)F)c1cccnc1`, the z-score was 0.978.

As to `Oc1ccc(N=Nc2c(O)ccc3ccccc23)cc1`, the z-score was -0.0552.

Turning to `CCOC(=O)c1ccc(NC(=O)Nc2ccc(OC)c(OC)c2)cc1`, the z-score was 6.79 (active).

Molecule `CCCCNC(=O)Cn1nc([N+](=O)[O-])c([N+](=O)[O-])c1C` yielded a z-score of -0.27.

Consider `CC(NC(=O)Nc1nnc(C(F)(F)F)s1)N1C(=O)C2C3C=CC(C3)C2C1=O` (stereo unspecified), for which the z-score was 0.0447.

Take `Cc1ccc(Nc2cc(C)nn2-c2nc(C)cc(=O)[nH]2)cc1`: the z-score is 16.4 (active).

As to `OCCCc1nc2n(n1)C(c1ccccc1)C=C(c1ccc(F)cc1)N2` (stereo unspecified), the z-score amounted to -1.33.

For `Cc1[nH]c2ccccc2c1CN1CCc2ccccc2C1`, the z-score is 3.72 (active).

`CCOC(=O)/C=C/C(=O)Nc1ccccc1-c1ccccc1NC(=O)/C=C/C(=O)OCC` displayed a z-score of -0.138.

On to `O=C(NCc1ccccn1)C1CCN(Cc2cnn(-c3ccccc3)c2-n2cccc2)CC1`, for which the z-score was -0.0285.

`CN(/N=C/c1cccnc1)c1cnn(-c2ccc(F)c(Cl)c2)c(=O)c1Cl` returned a z-score of -0.0102.

Regarding `CCOC(=O)Nc1ccc2c(c1)Nc1ccccc1S2`, the z-score was -0.571.

With `COC(=O)c1cc(O)c(OCc2ccccc2)c(O)c1`, the z-score was -0.276.

Consider `CN1CCN(C2=CC(=O)OC23CCCCC3)CC1`, for which the z-score was 0.371.

Consider `S=C(NCC1CCCO1)Nc1ccc(Cl)cc1` (stereo unspecified), for which the z-score was 0.0149.

`O=C(N/N=C/c1cnc2ccccc2n1)c1cccc(F)c1` gave a z-score of 0.223.

Molecule `COc1ccc(NC2=NC(=S)N(c3cccc(C)c3)C23CCCCC3)cc1` had a z-score of 1.22.

`CN(C)C(=O)C(=O)c1cccn1-c1ccccc1C#N`: the z-score turned out to be 0.429.

In the case of `Cc1ccccc1NC1=NC(=S)N(c2ccccc2)C12CCOC(C)(C)C2` (stereo unspecified), the z-score is 12.6 (active).

As to `O=C(Nc1nc2ccccc2s1)c1cc(-c2ccccc2)nn1-c1ccccc1`, the z-score is 1.18.

For the molecule `COc1ccc(CCN2C(=O)C(O)=C(C(C)=O)C2c2ccccc2OC)cc1OC` (stereo unspecified), the z-score is -0.511.

`CC(C)N(CCn1c(=S)[nH]c2ccccc2c1=O)C(C)C` had a z-score of 2.64.

For the molecule `O=C(Nc1ccc(Br)c(C(F)(F)F)c1)c1ccccc1`, the z-score was 0.42.

For `Cc1cc(NC(=O)c2ccc(C)s2)n(-c2ccccc2)n1`, the z-score came to 0.239.

For `O=C(CN1C(=O)c2ccccc2C1=O)Nc1ccc2c(c1)OCO2`, the z-score is -0.335.

As for `COc1ccc2ncc(S(=O)(=O)c3ccccc3)c(N3CCC4(CC3)OCCO4)c2c1`, the z-score came to -0.776.

As for `CCN1CCN(CCCOc2ccc(-c3ccccc3)cc2)CC1`, the z-score was 4.56 (active).

The molecule `COc1ccc(OCC(=O)NNC(=O)c2cccs2)cc1` returned a z-score of 0.919.

With `COc1ccc2c(Cl)c(C(=O)NCCCn3ccnc3)sc2c1`, the z-score is -0.0695.

Molecule `CCCN1CNC(=S)N(CC2CCCO2)C1` (stereo unspecified) had a z-score of 0.136.

Regarding `O=C(CSc1nc(CCC2CCCC2)nc2ccccc12)NCc1ccc2c(c1)OCO2`, the z-score is 8.15 (active).

`CCN1CCN(C(=O)C(C)N(c2ccc(C)cc2)S(C)(=O)=O)CC1` (stereo unspecified) came in with a z-score of 1.05.

For `Cc1ccc(-n2nnnc2-c2nc3ccccc3s2)cc1`, the z-score was 6.16 (active).

`C/C(=N\O)C(C)/[N+]([O-])=C/c1nc(C)c(C)n1O` (stereo unspecified) came in with a z-score of 1.53.

In the case of `COc1ccccc1C(=O)NC(=S)NNC(=O)c1sc2ccccc2c1Cl`, the z-score was 3.35 (active).

As to `NC(=O)CSc1nc2c(sc3ccccc32)c(=O)n1CCCN1CCOCC1`, the z-score amounted to 0.869.

In the case of `S=c1[nH]nc(-c2cc(-c3ccco3)[nH]n2)n1-c1ccccc1`, the z-score came out at -0.141.

Consider `CCOC(=O)C1CCCN(C(=O)c2ccco2)C1` (stereo unspecified), for which the z-score is 0.661.

Regarding `CCOc1ccc(NC(=S)N/N=C(\C)Cc2ccc(OC)cc2)cc1`, the z-score was 1.35.

Molecule `CC(=O)Nc1ccc(S(=O)(=O)NCC(C)NS(=O)(=O)c2ccc(NC(C)=O)cc2)cc1` (stereo unspecified) showed a z-score of 0.018.
